Data: the supplement of paper PMC5662767

System: Drosophila S2 cl14 SmoIP sensor cells
Assay: normalized SmoIP GFP fluorescence (untreated unstimulated = 0%, untreated Hh-stimulated = 100%); higher = more Smo activation sensor fluorescence
Conditions: compound concentration: 2 uM, 24 h
[1] = stimulation: Hh conditioned medium (+Hh)
[2] = stimulation: mock conditioned medium (-Hh)
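Also: flow cytometry read-out as median GFP intensity of gated cells, compounds added 30 min before Hh-conditioned or mock medium, mock-treated cells serving as unstimulated baseline.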

Compound	normalized SmoIP GFP fluorescence [1] [%]	normalized SmoIP GFP fluorescence [2] [%]
COc1ccc2[nH]c([S+]([O-])Cc3ncc(C)c(OC)c3C)nc2c1 (stereo not given) [Omeprazole]	97	–
CN1CCN(C2CCN(C(=O)Nc3cc(Oc4ccc(NC(=O)C5(C(=O)Nc6ccc(F)cc6)CC5)c(F)c4)ccn3)CC2)CC1 [golvatinib-e7050]	125	12.5
COc1ccc(-c2nc3ccc(C4=NNC(=O)CC4C)cc3[nH]2)cc1 (stereo not given) [Pimobendan(Vetmedin)]	104	4.8
CC(C)(C)c1cc(NC(=O)Nc2ccc(-c3cn4c(n3)sc3cc(OCCN5CCOCC5)ccc34)cc2)no1	110	8.79
COc1cc2nccc(Oc3ccc(NC(=O)NC4CC4)c(Cl)c3)c2cc1C(N)=O	99.3	7.92
O=C(c1ccc(OCCN2CCCCC2)cc1)c1c(-c2ccc(O)cc2)sc2cc(O)ccc12 [Evista]	118	6.52
NS(=O)(=O)C#Cc1ccccc1 [pifithrin-u]	103	-0.0369
COc1ccc(C(=O)Nc2sc3c(c2C(N)=O)CCCC3)cc1OC	128	-9.85
CN(C)CC(=O)Nc1ccc2[nH]c(=O)c3ccccc3c2c1	113	-1.97
CCCNC(=O)Nc1ccc(Oc2ncnc3cc(OC)c(OC)cc23)cc1Cl	105	-6.51
CN(C)Cc1cccc(N/C(=C2\C(=O)Nc3cc(C(N)=O)ccc32)c2ccccc2)c1	103	-1.88
CC(C)c1cc(-c2n[nH]c(=O)n2-c2ccc3c(ccn3C)c2)c(O)cc1O [ganetespib-sta-9090]	103	-1.56
c1ccc2c(Oc3nc(Nc4ccc(N5CCOCC5)cc4)c4ncn(C5CCCCC5)c4n3)cccc2c1 [purmorphamine]	107	-1.23
